# Test results as given in PubChem BioAssay AID623868 (Vanderbilt High Throughput Screening Facility, 2012).
# Screen size: about 2,100 compounds; about 760 (36%) were called active. Not all results are given here. A number with no mark means an inactive call.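 Rule for the calls: active = thallium-flux fluorescence traces judged by eye to show enhanced or reduced glutamate response, manual score 1 or -1, so both directions (some results past the limit were not filed as active); inactive = the rest, including fluorescent or raised-baseline compounds.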
# Assay: thallium influx changes without GIRK channels – cell-based, HEK-293 rmGlu8, no GIRK, thallium flux, counter-screen for GIRK activator project, confirmation (AID 623868);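 note: extra codes mark interference with 3 for fluorescent and 4 for baseline rise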
# Conditions: thallium flux fluorescence, at 10 µM, actives lie on both sides, codes: 1 enhancer, -1 blocker, 0 none, thallium stimulus containing EC20 glutamate
row,Compound,manual score
1,Cc1cc(C)cc(OCC(=O)N2N=C(C(F)(F)F)CC2(O)C(C)(C)C)c1 (stereo not given),0
2,CCN1CCCC1CNC(=O)CSCc1nc(-c2ccccc2C)oc1C (stereo not given),0
3,Cc1oc(-c2ccccc2)nc1CS(=O)CC(=O)O (stereo not given),1 (active)
4,Cc1ccc(CNC(=O)Cc2csc(Nc3nc(=S)[nH]c4ccccc34)n2)cc1,1 (active)
5,C/C(=N\NC(=S)NCCc1ccccc1)c1ccc(C)cc1,0
6,O=C(NCCCn1ccnc1)Nc1ccc(Cl)c(Cl)c1,0
7,CN(C(=S)NC(=O)CCCOc1ccc(Cl)cc1Cl)c1ccccc1,1 (active)
8,COc1ccc2[nH]c(C)c(C(=O)CN3CC(C)OC(C)C3)c2c1 (stereo not given),0
9,Cc1ccc(NC(=O)COC(=O)/C=C/c2ccco2)cc1S(=O)(=O)N(C)C,0
10,COc1ccccc1C(=O)N1c2ccccc2Sc2ccccc21,-1 (active)
11,Cc1sc2c(c1C)CN(C1CC(C)(C)NC(C)(C)C1)CN2C(=O)c1ccco1,0
12,O=c1cc(Cn2ccnc2)c2cc3c(cc2o1)CCC3,0
13,O=C(CSCC(=O)N1CCCCC1)Nc1nc(-c2ccc(Cl)s2)cs1,0
14,Cn1cc(CCC(=O)NCc2ccc3c(c2)OCO3)c2ccccc21,0
15,Fc1ccc2nc(Nc3nc4c(F)cccc4s3)sc2c1,1 (active)
16,Cc1ccccc1NC(=O)C(=O)NC(C)CCc1ccccc1 (stereo not given),0
17,O=C(Nc1nnc(-c2ccc(Cl)cc2)o1)c1ccccc1Br,1 (active)
18,Oc1[nH]c2ccccc2c1N=NC(=S)NCC1CCCO1 (stereo not given),1 (active)
19,SC(COCc1ccccc1)CN1CCN(Cc2ccc3c(c2)OCO3)CC1 (stereo not given),0
20,Cc1ccc(C(=O)Nc2nc(-c3ccccc3)c(-c3ccccc3)o2)cc1,1 (active)
21,CC(=O)CN1Cc2ccccc2/C1=N\C(=O)Nc1ccccc1,0
22,CCCCn1c(N)c(C(=S)NC(=O)CC(C)C)c(=O)n(C)c1=O,1 (active)
23,CCSc1nnc(NC(=O)CC)s1,0
24,CCC(C)NC(=O)c1ccccc1NC(=O)Nc1ccccc1 (stereo not given),0.5
25,Cc1ccccc1/C=c1\s/c(=C\C(=O)C(C)(C)C)[nH]c1=O,0.5
26,O=C(NC(=S)Nc1nc2c(s1)CCCC2)c1ccc(C(=O)c2ccccc2)cc1,0
27,O=C(Nc1ccc(-c2nc3ccccc3o2)cc1)c1cc(-n2cnnc2)ccc1Cl,0

row,Compound,manual score
1,CC(=O)Nc1ccc(S(=O)(=O)NC(C(=O)O)C2=CCC=CC2)cc1 (stereo not given),0
2,C=CCOc1ccc(/C(O)=C2/C(=O)C(=O)N(CCCN3CCOCC3)C2c2ccccc2)cc1 (stereo not given),0
3,O=S(=O)(Nc1cc(Sc2cccc3cccnc23)c(O)c2ccccc12)c1ccc(F)cc1,0
4,O=C(COc1ccccc1)NC(=S)Nc1ccc2c3c(cccc13)CC2,1 (active)
5,CCOc1ccc(-n2c(Cc3cc(=O)[nH]c(=O)[nH]3)nnc2SC(C)C(=O)OC)cc1 (stereo not given),0
6,CCn1c2ccccc2c2cc(/C=N/n3cn[nH]c3=S)ccc21,1 (active)
7,Cc1cccc(NC(=O)COc2ccc(Br)cc2/C=N/O)c1,0
8,COC(=O)C(CC(C)C)NC(=O)c1ccc([N+](=O)[O-])c(C)c1 (stereo not given),0
9,CN1C=CC2=C(C#N)C(N)C(C#N)(C#N)[C@H](c3ccccc3)[C@H]2C1 (stereo not given in full),3
10,Fc1cccc2sc(Nc3nc4ccccc4s3)nc12,0
11,CC(C)(C)C1CCc2[nH]nc(C(=O)O)c2C1 (stereo not given),-1 (active)
12,C=C(C)C1CC=C(C)/C(=N/NC(=O)COc2ccc(C)cc2)C1 (stereo not given),0
13,CN(C)Cc1cc(C(C)(C)C)c(O)c(C(C)(C)C)c1,0
14,Cc1ccccc1NC1=NC(=S)N(c2ccccc2)C12CCOC(C)(C)C2 (stereo not given),1 (active)
15,COc1cc2c(cc1NC(=O)COc1ccccc1OC)oc1ccccc12,0
16,C=CCn1c(=S)[nH]c2ccccc2c1=O,1 (active)
17,COc1ccccc1/C=C/C(=O)NC(=S)N(C)C1CCCCC1,1 (active)
18,Cc1ccc(OCCCC(=O)Nc2nccs2)cc1,0
19,CCOC(=O)C1CCCN(c2ncnc3c2oc2ccccc23)C1 (stereo not given),0
20,O=S(=O)(c1ccccc1)N1CCN(C(=S)Nc2ccc(F)cc2)CC1,0
21,Cc1c(C2Nc3ccccc3NC3=C2C(=O)CC(C)(C)C3)cnn1C (stereo not given),0
22,C=CCn1c(=S)[nH]c2sc3c(c2c1=O)CCC3,1 (active)
23,Cc1cccc(C)c1NC(=O)C(NC(=O)c1ccccn1)c1ccc([N+](=O)[O-])cc1 (stereo not given),0
24,Clc1cccc(-c2ccc(/C=N/n3cnnc3)o2)c1Cl,0
25,O=C(NC(=S)N(CCc1ccccc1)CCc1ccccc1)c1ccco1,1 (active)
26,O=C(Nc1ccc(SC(F)F)cc1)C12CCC(CC1)C2,0
27,Cc1ccc(N=Nc2ccc(O)c3ncccc23)cc1,1 (active)

row,Compound,manual score
1,S=c1[nH]nc(CSc2nc3ccccc3s2)n1C1CCCCC1,1 (active)
2,CCNS(=O)(=O)c1cc(S(C)(=O)=O)ccc1Cl,0
3,COc1cccc(/C=N/n2c(=S)n(C)c3ccccc32)c1OC,0
4,CN=C(C)C1=C(O)C(C(=O)OC)C(C)(C)CC1=O (stereo not given),0
5,O=S(=O)(Nc1nc(-c2sccc2Cl)cs1)c1cc(Cl)ccc1Cl,0
6,C/C(=N\O)C(C)NC(=O)c1ccccc1 (stereo not given),0
7,Cc1cc2cc3c(cc2nc1SCC(=O)N1CCN(C(=O)c2ccco2)CC1)OCO3,-1 (active)
8,COc1ccc(OC)c(Nc2cc(-c3ccccc3)nc(N)n2)c1,0
9,O=C1CC(c2ccncc2)c2cc3c(cc2N1)OCCO3 (stereo not given),0
10,O=C(CNC(=S)NC(=O)c1ccco1)c1ccccc1,1 (active)
11,O=C(NC(=S)N1CCCCC1)c1cccs1,1 (active)
12,Cc1ccc(-n2ncc3c(SCc4ccccc4)ncnc32)cc1,1 (active)
13,CC1CCCCN1Cc1nc2c(c(=O)n(C)c(=O)n2C)n1CCc1ccccc1 (stereo not given),0
14,Cc1cccc(NC(=S)NNC(=O)c2csc3c2CCCC3)c1,1 (active)
15,Clc1ccc(Cc2ccc(SCc3ccccc3)nn2)c(Cl)c1,0
16,O=C(c1ccc(CS(=O)(=O)c2ccc(Br)cc2)o1)N1CCN(c2ncccn2)CC1,0
17,O=C(C1CCCN1S(=O)(=O)c1cccc2cccnc12)N1CCc2ccccc21 (stereo not given),0
18,CCOc1cc(C2NN=C(c3ccc(C)cc3)S2)ccc1O (stereo not given),1 (active)
19,COc1cccc(NC(=O)C(Sc2nc3ccccc3c(=O)n2CC(C)C)c2ccccc2)c1 (stereo not given),1 (active)
20,CC1(C)CC2CC(C)(CN2C(=S)NC(=O)c2ccccc2Cl)C1 (stereo not given),1 (active)
21,O=C(NC(=S)Nc1ccc(N2CCOCC2)cc1)c1cccc(Cl)c1,1 (active)
22,CCCCC(=O)Nc1ncc2c(n1)CC(C)(C)CC2=O,0
23,O=C(/C=C/c1ccccc1)c1cc(Br)ccc(=O)c1O,1 (active)
24,CCCOc1nc2c(c(=O)n(C)c(=O)n2C)n1Cc1cccc2ccccc12,0
25,Cc1cc(N2CCC(C)CC2)n2ncc(-c3ccccc3)c2n1,0
26,COC(=O)Nc1nc(C)c(C(=O)N(C)C)s1,0
27,CCOc1ccc(-c2nc(-c3ccncc3)no2)cc1OCC,0

row,Compound,manual score
1,O=C(NC(=Nc1ccccc1)N1CCOCC1)Nc1ccccc1,0
2,Cc1ccc(-c2nnc(SCC(=O)Nc3ccc4c(c3)OCCO4)n2N)cc1,0
3,Cc1ccccc1Cn1cc(NC(=O)c2nc3ncccn3n2)cn1,0
4,Cc1[nH]c2ccccc2c1CN1CCc2ccccc2C1,0
5,N#Cc1ccc(-c2csc(NC3=NCCCCC3)n2)cc1,0
6,CSc1ccccc1C(=O)Nc1cccc(C(C)=O)c1,0
7,COc1cccc2c1OC[C@@H](CO)[C@H]2N(C)C(=O)Nc1ccccc1,0
8,COCCN(C(=O)Cc1cccs1)C(C(=O)NCc1ccc(OC)cc1)c1ccccc1 (stereo not given),0
9,Cc1nn(-c2ccccc2)c(OC(=O)c2cccs2)c1S(=O)(=O)c1ccccc1,0
10,CC1=C(n2nnc3ccccc32)C(c2ccccc2)C(C#N)=C(N)O1 (stereo not given),0
11,CCN(CC)c1ccc(C(=O)NC(=S)N2CCN(Cc3ccc4c(c3)OCO4)CC2)cc1,1 (active)
12,C=CCN(CC=C)C(=S)NC(=O)c1ccc(OC)c(Br)c1,1 (active)
13,COc1ccc(C(=O)NNC(=S)NC(=O)c2ccco2)cc1,1 (active)
14,COc1ccc2nc3oc(C(=O)Nc4ccc(OC)c(OC)c4)cc3cc2c1,0
15,CCOC(=O)CN1NC2(CCC(C(C)(C)C)CC2)NC1=S (stereo not given),0
16,CCCCOC(=O)c1ccc(NC(=S)NC(=O)c2c(Br)c(C)nn2C)cc1,1 (active)
17,O=C(CCCc1nc(-c2ccc(Cl)cc2)no1)Nc1cccnc1,0
18,COCCCNCCCOc1ccc(Cl)cc1Br,0
19,CCS(=O)(=O)Nc1ccc(-c2nnc(SCC(=O)c3ccc(NC(C)=O)c(OC)c3)o2)cc1,0
20,Cc1ccc(C)c(NC(=S)NNC(=O)c2csc3c2CCC(C)C3)c1 (stereo not given),1 (active)
21,Cc1c(C(=O)NCc2cccnc2)oc2ccc(S(=O)(=O)N3CCC4(CC3)OCCO4)cc12,0
22,O=S(=O)(Nc1ccc2nc(C(F)(F)F)[nH]c2c1)c1ccccc1,0
23,C=COCCNC(=O)Nc1ccc(Cl)c(Cl)c1,0
24,S=C(NN=C1CCCCCC1)Nc1ccc(Cl)cc1,1 (active)
